Many of the other results were omitted from the sample, so hits are more common in it than they were.
CBX7 inh = inhibitors of human CBX7 binding to H3K27me3 peptide; O95931; AlphaScreen His6-CBX7 / biotin-H3K27me3 peptide binding; active compounds read low; normalised signal (fraction of DMSO) (test concentration not listed); 66,000 tested, 1.1% active; AID 1224903; in the data active means normalised signal below about 0.5
Target sequence (O95931 whole entry, looked up): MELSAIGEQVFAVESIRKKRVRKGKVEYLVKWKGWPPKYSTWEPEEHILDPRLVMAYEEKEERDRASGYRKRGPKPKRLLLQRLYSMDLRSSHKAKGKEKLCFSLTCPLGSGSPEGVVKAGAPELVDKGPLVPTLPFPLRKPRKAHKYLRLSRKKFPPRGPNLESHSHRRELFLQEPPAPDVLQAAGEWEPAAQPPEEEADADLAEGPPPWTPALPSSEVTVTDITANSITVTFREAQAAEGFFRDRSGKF
Starred values were filed as active, the others as inactive.

SMILES | CBX7 inh
COc1ccc(-c2nnc(NC(=O)c3ccc(S(=O)(=O)N(C)C)cc3)o2)c(OC)c1 | 0.58
COc1ccc(Nc2cc(C(=O)NCCN(Cc3ccccc3)C(C)C)c3ccccc3n2)cc1OC | 0.54
CCCCNC(=O)c1ccc2c(c1)NC(=O)c1ccccc1N2 | 0.88
CCCOc1cccc(C(=O)Nc2cccc(NC(=O)c3cccc(Cl)c3)c2)c1 | 1.1
CC1CCN(S(=O)(=O)c2ccc3c(c2)N(CC(=O)N2CCc4ccccc4C2)C(=O)CO3)CC1 | 0.99
CCOC(=O)N1CCC(Nc2c(NCCN3CCCCCC3)c(=O)c2=O)CC1 | 1.2
COCCCNC(=O)CCn1c(=O)[nH]c2ccccc2c1=O | 1.1
O=C(CCc1nc(-c2cccs2)no1)Nc1ccc(F)cc1Cl | 0.94
COc1ccc(-c2nn(C)c3sc(C(=O)Nc4ccc(F)c(Cl)c4)cc23)cc1OC | 1.2
CCOCCCNC(=O)c1c[nH]c2ccc(S(=O)(=O)N(C)c3ccc(C(C)C)cc3)cc2c1=O | 1.1
Brc1ccc2[nH]c3c(c2c1)CCCC3NCc1ccccc1 (stereo not given) | 1
CCOC(=O)N1CCC(NC(=O)c2nc(-c3cccc(C)c3)oc2C)CC1 | 0.96
Cc1ccc2c(C)c(C(=O)N(Cc3cccc(Cl)c3)C3CCS(=O)(=O)C3)oc2c1 (stereo not given) | 0.89
Cc1ccc(-c2nnc(Nc3ccc4c(c3)ncn4C)c3ccccc23)cc1 | 0.58
CC1CCCCN1S(=O)(=O)c1ccc2[nH]c(=O)cc(C(=O)NC3CCCCCC3)c2c1 (stereo not given) | 0.85
CCC1CCCCN1S(=O)(=O)c1ccc(C(=O)Nc2nnc(C)o2)cc1 (stereo not given) | 0.094*
CCCC1=Nc2cc(C(=O)NC(C)c3ccccc3)ccc2Sc2ccccc21 (stereo not given) | 0.98
CCOCCCNC(=O)C1CCCN(c2nc3ccc(OCC)cc3s2)C1 (stereo not given) | 1.1
CCCC(=O)NC(c1ccc(OC)c(OC)c1)c1cc(Cl)c2cccnc2c1O (stereo not given) | 0.41*
Cc1ccc(C(=O)Nc2ccccc2)cc1S(=O)(=O)N1CCOCC1 | 1
Cc1ccc(-c2csc(NC(=O)c3cccc(Oc4ccccc4)c3)n2)cc1 | 1.1
O=C1c2ccccc2C(=O)N1CC(O)COCc1ccccc1 (stereo not given) | 1
CCOC(=O)c1cnc2c(OC)cccc2c1N1CCC(C)CC1 | 0.65
C=CCc1ccccc1OCC(O)CN1CCC(C)CC1 (stereo not given) | 1.5
CCc1ccc(NC(=O)CSc2nccn2-c2cccc(OC)c2)cc1 | 0.87
SMILES | CBX7 inh
Cc1c(C)n(CC(O)CNCc2ccccc2)c2ccccc12 (stereo not given) | 0.82
O=C(CSc1nc2ccccc2[nH]1)NCCOc1ccccc1 | 1
Cc1oc(-c2ccc(Cl)cc2)nc1CSCC(=O)NC1CC1 | 1.1
Cc1ccc2nsnc2c1NC(=O)c1ncn[nH]1 | 0.45*
N#Cc1nc(COc2ccc(F)cc2)oc1N1CCCCC1 | 0.42*
CCOc1ccc(C(=O)Nc2cccc(-c3nc4cc(C)ccc4o3)c2)cc1Cl | 1.1
COc1ccccc1N1CCN(Cc2nc(-c3ccccc3)no2)CC1 | 1
CCOc1cc2sc(N3CCC(C(=O)O)CC3)nc2cc1Br | 0.52
COc1ccc(Nc2nc(-c3cccs3)cs2)cc1 | 0.75
Cc1cc(Cl)ccc1OCCCC(=O)N1c2ccc(F)cc2CCC1C (stereo not given) | 1
CCCCOc1cccc(-c2nc3c(C(=O)OC)c[nH]n3c2NC2CCCC2)c1 | 0.2*
COc1cc(C(=O)NCc2nnc(SCC(=O)Nc3ccc(Cl)cc3)o2)cc(OC)c1OC | 0.95
CCCCCc1ccc(-c2ccc(C(=O)Nc3ccc(C)cc3Br)cc2)nc1 | 1.1
Cc1cccc(N2C(=O)N(c3ccccc3Cl)C3CS(=O)(=O)CC32)c1 (stereo not given) | 1.1
CN1CCSc2ccc(C(=O)NCc3ccc(F)cc3)cc21 | 1.1
Cc1cccc(C)c1Nc1c(-c2ccccn2)nc2ncccn12 | 0.011*
CCOC(=O)c1cnc2c(C)cc(Cl)cc2c1Nc1ccc(N2CCOCC2)cc1 | 0.26*
Cc1ccn2c(Nc3ccc4c(c3)OCO4)c(-c3ccsc3)nc2c1 | 0.91
COc1cc(OC)cc(-c2cc3nc(C)c(CCC(=O)Nc4cc(OC)ccc4OC)c(C)n3n2)c1 | 0.86
COc1ccc(-c2nc3ncccn3c2Nc2ccc(C)cc2)cc1 | 1
COc1ccc(CCNC(=O)c2nc(-c3ccc(C)cc3)oc2C)cc1OC | 0.95
CCOc1ccc(CCNC(=O)Cn2c3c(c(-c4ccccc4Cl)cc2=O)CCC3)cc1OCC | 0.58
Cc1nc2c(=O)sc3ccccc3c2n1-c1ccccc1 | 1
O=C(Cc1c(C(=O)O)[nH]c2ccccc12)NCCCN1CCN(c2cccc(Cl)c2)CC1 | 0.98
COc1ccc(OCC(O)CN2CCCCCC2)cc1 (stereo not given) | 0.74
SMILES | CBX7 inh
CCc1cc(C(=O)Cc2ccc3ccccc3n2)c(O)cc1OC | 0.34*
COc1cccc(C2=NOC(C(=O)Nc3ccc(F)cc3F)C2)c1 (stereo not given) | 1.1
CCCCN(CC)S(=O)(=O)c1ccc(C(=O)Nc2nnc(-c3cccs3)o2)cc1 | 0.9
O=C(CCCOc1ccc(Cl)cc1Cl)Nc1nc(-c2ccccc2)cs1 | 0.96
COc1cccc(-n2c(Cc3cc(=O)[nH]c(=O)[nH]3)nnc2SCc2ccc(Cl)cc2)c1 | 0.9
O=C(CSc1nccn1-c1ccc(Cl)cc1)Nc1cccc(C(F)(F)F)c1 | 0.45*
Brc1ccc(OCc2ccccc2)c2ncccc12 | 1
CCn1c(=O)cc(OCC(=O)Nc2ccc(C)cc2Cl)c2ccccc21 | 0.86
CCCn1c(=O)c(C(=O)NCc2cccnc2)c(O)c2ccccc21 | 0.96
COc1ccc(NC(=O)[C@H](CCS(C)(=O)=O)N2Cc3ccccc3C2=O)cc1OC | 1
Cc1ccc2c(c1)c(=O)c(S(=O)(=O)c1ccc(F)cc1)cn2CC(=O)Nc1ccccc1 | 1
N#Cc1nc(COc2cccc(Cl)c2)oc1N1CCCCCC1 | 0.45*
CC(NC(=O)CN1C(=O)CC(C)(C)S(=O)(=O)c2ccccc21)c1ccccc1 (stereo not given) | 1
Cc1ccnc(NS(=O)(=O)c2ccc(NC(=O)c3ccc4c(c3)OCO4)cc2)n1 | 1.1
CCCCN(CCCC)CCNC(=O)c1csc2c1CCCCC2 | 0.98
CCCCn1c(=N)n(CC(O)COc2cccc(C)c2)c2ccccc21 (stereo not given) | 0.65
CCCCCCCNC(=O)CC(C(=O)N1CCc2ccccc21)n1ccnc1 (stereo not given) | 0.88
Cc1ccc(Nc2c(-c3ccccn3)nc3cc(C)ccn23)cc1 | 0.00096*
CCOC(=O)c1c(NC(=O)COc2ccccc2)sc(C(=O)Nc2ccc(OC)cc2)c1C | 1.1
CCOC(=O)c1cnc2c(C)cc(C)cc2c1Nc1ccc(Cl)cc1 | 1.2
CCOC(=O)N1CCc2c(sc(NCc3cccs3)c2C(=O)Nc2cc(OC)ccc2OC)C1 | 0.47*
CCC(=C(c1ccc(OC)cc1)c1ccc(OC)cc1)c1cn(CC(O)CN2CCOCC2)c2ccccc12 (stereo not given) | 0.41*
Fc1ccc(-n2cc(-c3ccccc3)c3c(NCC4CCCO4)ncnc32)cc1 (stereo not given) | 0.97
COC(=O)c1c[nH]n2c(NC3CCC(C)CC3)c(-c3ccc(F)cc3)nc12 (stereo not given) | 0.25*
COc1ccccc1CNc1ccc2c(c1)ncn2-c1ccccc1OC | 0.59
CCOC(=O)C1CCN(c2c(NCc3ccc(Cl)cc3)c(=O)c2=O)CC1 | 1.2

High-throughput results: PubChem, Bradner/Qi Labs at DFCI
